# Out of some 310,000 compounds screened, about 14,000 (4.5%) showed an effect of 50% or more. The effect is printed as a negative number. The full list was thinned out, with strong results kept by preference.
# Biological target: human ether-à-go-go-related gene (hERG) potassium channel (human, UniProt Q12809)
# Experiment: primary screen, population patch clamp on CHO cells stably expressing hERG; higher = less effect of the substance
# 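Further: peak tail current of the secondary pulse compared with the same well before compound.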
# Chain of human ether-à-go-go-related gene (hERG) potassium channel (Q12809 whole entry, looked up): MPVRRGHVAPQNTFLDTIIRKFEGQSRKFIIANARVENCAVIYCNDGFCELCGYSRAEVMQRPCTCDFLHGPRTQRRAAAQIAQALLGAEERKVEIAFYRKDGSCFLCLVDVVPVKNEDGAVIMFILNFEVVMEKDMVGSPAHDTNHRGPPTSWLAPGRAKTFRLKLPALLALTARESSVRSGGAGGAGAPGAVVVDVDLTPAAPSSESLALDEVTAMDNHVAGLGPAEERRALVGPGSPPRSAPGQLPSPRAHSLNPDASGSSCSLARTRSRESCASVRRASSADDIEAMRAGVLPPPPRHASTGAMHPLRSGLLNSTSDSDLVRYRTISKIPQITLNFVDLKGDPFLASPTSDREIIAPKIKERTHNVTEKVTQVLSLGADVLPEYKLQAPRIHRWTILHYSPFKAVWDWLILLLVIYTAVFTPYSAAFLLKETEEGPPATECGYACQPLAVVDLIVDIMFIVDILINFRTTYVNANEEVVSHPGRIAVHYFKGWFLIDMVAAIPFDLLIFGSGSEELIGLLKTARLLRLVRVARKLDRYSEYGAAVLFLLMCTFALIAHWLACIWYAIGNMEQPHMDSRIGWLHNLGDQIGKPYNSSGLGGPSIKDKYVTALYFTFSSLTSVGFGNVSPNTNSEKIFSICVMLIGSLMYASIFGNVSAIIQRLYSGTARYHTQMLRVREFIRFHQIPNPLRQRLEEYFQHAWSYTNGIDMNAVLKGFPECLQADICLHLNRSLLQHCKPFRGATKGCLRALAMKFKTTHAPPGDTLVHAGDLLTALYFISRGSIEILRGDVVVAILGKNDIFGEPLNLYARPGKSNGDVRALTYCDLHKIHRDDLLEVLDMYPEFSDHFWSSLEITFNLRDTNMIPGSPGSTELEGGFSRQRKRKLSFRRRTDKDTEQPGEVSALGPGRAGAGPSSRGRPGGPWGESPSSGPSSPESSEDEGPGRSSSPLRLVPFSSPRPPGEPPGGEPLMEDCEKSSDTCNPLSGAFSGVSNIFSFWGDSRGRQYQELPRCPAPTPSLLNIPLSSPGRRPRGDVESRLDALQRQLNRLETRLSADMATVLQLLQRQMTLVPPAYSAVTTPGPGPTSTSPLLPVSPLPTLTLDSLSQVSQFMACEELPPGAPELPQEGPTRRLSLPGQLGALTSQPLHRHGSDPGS
row,SMILES,"hERG current change (%, negative = inhibition) at 10uM [%]"
1,NC(=O)C1CCN(C(=O)CN(C2CCCCC2)S(=O)(=O)c2ccc(F)cc2)CC1,-13.4
2,O=C(C1CCN(S(=O)(=O)c2ccc(Br)s2)CC1)N1CCc2ccccc21,-46.8
3,CCOC(=O)Nc1ccc2c(c1)N(C(=O)CCN1CCOCC1)c1ccccc1S2.Cl,-7
4,CCOc1ccccc1Nc1ccnc2cc(Cl)ccc12,-57.2
5,COc1cccc(NC(=O)CCN2CCN(c3ccccc3F)CC2)c1,-12
6,COc1ccc(C)cc1Nc1n[n+](C)c(-c2c3ccccc3cc3ccccc23)s1.[Cl-],13.3
7,C/C(=N\NC(=O)c1cc(-c2ccncc2)nc2ccccc12)c1ccc(OC(F)F)cc1,-56.1
8,O=C(/C=C/Nc1ccccc1F)c1cccs1,1.08
9,CC1=CC=CC2=N/C(=N\S(=O)(=O)c3ccc(F)cc3F)c3ccccc3CN12,-20.3
10,CCCn1c2ccccc2c2cnn(CC(=O)NCCCN3CCCCC3CC)c(=O)c21 (stereo not shown),-62.2
11,CN(CCc1cn[nH]c1)Cc1nc(C(c2ccccc2)c2ccccc2)no1,-38.5
12,CCOC(=O)c1c(CSc2ccccc2)n(C)c2cc(Br)c(OC)c(O)c12,16.2
13,COc1ccc(C=Nc2cccc3ncccc23)cc1,4.44
14,CCCNC(=O)c1ccc(N2CCC3(CC2)CC(c2ccc(Cl)cc2)=NO3)c([N+](=O)[O-])c1,-74.7
15,O=C(CN1CCN(c2ccc(F)cc2)CC1)NCc1ccc(Cl)cc1,-62.7
16,Cc1cc(=O)oc2cc(OCC(O)CN3CCc4ccccc4C3)ccc12 (stereo not shown),-31.7
17,CC1=C(c2ccccc2)[N+](=O)C2(CCCCC2)N1[O-],-4.49

row,SMILES,"hERG current change (%, negative = inhibition) at 10uM [%]"
1,Cc1ccc(C(=O)O/N=C(\N)Cc2cccs2)c(Cl)c1,0.558
2,Cc1nc(C)c(N)c(=O)[nH]1.Cl,16.3
3,COc1cc(OC)c(CN2CCC(Cc3ccccc3)CC2)cc1Br,-70.9
4,CN(Cc1ccccc1)C(=O)COC(=O)c1cc([N+](=O)[O-])ccc1N1CCOCC1,-56.7
5,CNc1ccc(Oc2c(F)c(F)nc(F)c2F)cc1,-0.34
6,O=C(CN1CCN(c2ccc(F)cc2)CC1)N1CCOCC1,12.9
7,Cc1ccc(CCNC(=O)C2CCC(=O)N(Cc3cccc(F)c3)C2)cc1 (stereo not shown),-4.64
8,CC(C)(C)[C@H]1C=C(C(=O)NCc2ccccc2)O[C@@H](OCc2ccc(CO)cc2)C1,-12.9
9,COc1ccc(/C=C/C(=O)NCCCc2ccccc2)cc1,-46.8
10,Cc1cccc2nc(CSc3nc4[nH]ncc4c(=O)n3-c3cccc(Cl)c3)cc(=O)n12,-23.3
11,CC(C)Cn1c(N)c(C(=O)CSc2nc3ccccc3c(=O)n2CCCN2CCOCC2)c(=O)n(C)c1=O,-22.2
12,Cc1ccnc(SCC(=O)c2ccc(Br)s2)n1,3.59
13,CCOC(=O)N1CCN(c2c(NCCCOC(C)C)c(=O)c2=O)CC1,-19.7
14,Cc1cccc(NC(=O)CCN2CCN(C/C=C/c3ccccc3)CC2)c1.Cl,-74
15,CSc1ccc(C(=O)C2CCCN(C(=O)CCCn3cncn3)C2)cc1 (stereo not shown),-40.5
16,Cc1c(NC(=O)c2cc3c(=O)n4ccccc4nc3s2)c(=O)n(-c2ccccc2)n1C,8.11
17,NC(N)=Nc1ccc2[nH]c3c(c2c1)C[C@@]1(O)[C@H]2Cc4ccc(O)c5c4[C@@]1(CCN2CC1CC1)[C@H]3O5.O=C(O)C(F)(F)F,6.85

# — article PMC4336329 (PLoS ONE, 2015)
